Screening data from PubChem.
KCNQ2 inh: KCNQ2 (rat) channel inhibition; CHO-K1 KCNQ2, FluxOR thallium flux, 20 min; hits give low values; B-score at 10 µM; 310,000 tested, 1.1% active;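 active means fluorescence ratio B-score at most minus 3 library SDs, with starting brightness B-score within 2 library SDs, cut at about -5.5 in these data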
Target sequence (O88943 whole entry, looked up): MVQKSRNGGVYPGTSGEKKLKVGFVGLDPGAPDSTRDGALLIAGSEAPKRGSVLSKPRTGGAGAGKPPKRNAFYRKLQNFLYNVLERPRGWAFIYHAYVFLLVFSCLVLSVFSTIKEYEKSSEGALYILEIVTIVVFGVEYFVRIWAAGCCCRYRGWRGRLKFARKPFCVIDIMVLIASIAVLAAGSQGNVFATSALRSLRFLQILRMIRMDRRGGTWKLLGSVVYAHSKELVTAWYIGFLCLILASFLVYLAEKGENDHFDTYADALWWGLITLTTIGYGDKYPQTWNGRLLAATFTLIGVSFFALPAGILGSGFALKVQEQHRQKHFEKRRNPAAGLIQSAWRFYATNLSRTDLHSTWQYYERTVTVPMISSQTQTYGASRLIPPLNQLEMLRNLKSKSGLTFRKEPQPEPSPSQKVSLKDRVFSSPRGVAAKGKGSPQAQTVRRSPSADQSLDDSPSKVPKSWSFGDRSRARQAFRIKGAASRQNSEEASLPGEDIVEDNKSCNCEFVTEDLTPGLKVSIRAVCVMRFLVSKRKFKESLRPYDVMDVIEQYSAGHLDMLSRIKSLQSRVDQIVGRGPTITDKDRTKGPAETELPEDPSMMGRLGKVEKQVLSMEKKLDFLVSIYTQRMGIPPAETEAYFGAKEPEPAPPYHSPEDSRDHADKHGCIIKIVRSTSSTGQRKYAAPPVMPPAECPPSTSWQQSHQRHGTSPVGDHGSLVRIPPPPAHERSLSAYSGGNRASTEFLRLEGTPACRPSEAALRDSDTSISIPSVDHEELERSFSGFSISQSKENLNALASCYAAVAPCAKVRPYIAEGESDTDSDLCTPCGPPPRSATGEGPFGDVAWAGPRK
KCNQ2 enhance: potentiators of rat KCNQ2 potassium channel | CHO-K1 KCNQ2, FluxOR thallium flux fluorescence; hits give high values | B-score at 10 µM | 310,000 tested, 0.54% active | AID 2239;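 active means fluorescence ratio B-score at least 3 SD of library B-scores, with initial fluorescence B-score within 3 of them, cut at about 5.3 in these data; same plate scores as AID 2156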;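 further: B-score of peak minus minimum over baseline fluorescence ratio after K+ and Tl+ stimulus; positive B-score means potentiation of KCNQ2 with more thallium influx and brighter signal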
Each line names hits and unclear results; the compound was inactive in the other large screens. Rows were chosen to be rich in hits. Some 1.6% of all compounds tested hit in one or more screens of this group.

Cc1cccc(COCC(Cc2ccccc2)N2CCN(C(=O)c3cccc(C)c3)CCC2=O)c1 (centres undefined)	KCNQ2 inh -5.8
O=S(=O)(NCc1csc(-c2cccs2)n1)c1cccs1	none (no result: KCNQ2 enhance)
CCN(CC)C(=O)CSc1nc2ccccc2c(=O)n1-c1cccc(OC)c1	none (no result: KCNQ2 enhance)
O=c1c(Cc2c(F)cccc2Cl)c(O)ccn1C1CCCCCC1	KCNQ2 inh -7.85
COc1ccc(-c2nn(-c3ccccc3)cc2C(=O)NC(=S)Nc2cc(Cl)ccc2Cl)cc1	KCNQ2 inh -7.68
CSc1cccc(NC(=S)N(Cc2ccc(C)cc2)Cc2ccccn2)c1	none (no result: KCNQ2 enhance)
COC(C[C@@H](O)CC(=O)COCc1ccccc1)OC	none
COc1cc(CCN2C(=O)c3cccc4cccc(c34)C2=O)c(S(=O)(=O)N2CCC(C)CC2)cc1OC	KCNQ2 inh -6.7
CN(C)c1ccc(NC(=O)CN2C(=O)CC(c3ccccc3)=Nc3ccccc32)cc1	none
Cc1ccccc1-c1nc(C#N)c(N2CCC(C)CC2)o1	KCNQ2 inh -8.1
C[C@H](NC(=O)c1ccccc1)C(=O)N1CCN(c2ccccc2)CC1	none (no result: KCNQ2 enhance)
Cc1ccc(-c2cc(C(=O)Nc3nccs3)c3ccccc3n2)o1	KCNQ2 inh -5.7
CC(C)(C)c1ccc(OCC(=O)N/N=C/c2ccsc2)cc1	none
N#Cc1nc(Cc2ccccc2)oc1N1CCC(Cc2ccccc2)CC1	none (no result: KCNQ2 enhance)
COc1ccccc1CNC(=O)C(C)n1cccc1C(=O)c1ccccc1 (centres undefined)	KCNQ2 inh -5.71
O=C(CSc1nnc(-c2ccc(Cl)cc2)n1Cc1ccco1)NCc1ccc2c(c1)OCO2	KCNQ2 inh -5.89
O=C(COc1ccc(Br)cc1)N1CCOCC1	none (no result: KCNQ2 enhance)
CCCc1cc(=O)n2nc(N3CCC(C(=O)NCc4ccc(C)o4)CC3)sc2n1	none (no result: KCNQ2 enhance)
C=CCn1c(SCC(=O)N2CCOCC2)nc2sc3c(c2c1=O)CCCC3	none
COc1ccc(C(=O)N(Cc2ccco2)Cc2cccs2)c(O)c1	none (no result: KCNQ2 enhance)
CSc1ccc(/C=C/C(=O)N2CCN(c3ccccn3)CC2)cc1	none
CN(C)c1ccc(/C=N/NC(=O)CN2CCCCC2)cc1Br	none (no result: KCNQ2 enhance)
COc1ccc2nc3oc(C(=O)N4CCN(c5cccc(C(F)(F)F)c5)CC4)cc3cc2c1	none (no result: KCNQ2 enhance)
O=C(N/N=C/C(Br)=C\c1ccccc1)c1cccs1	none (no result: KCNQ2 enhance)
COc1ccccc1NC(=O)N(Cc1ccco1)Cc1cc2cc(C)cc(C)c2[nH]c1=O	KCNQ2 inh -6
COc1c2c(c(C)c3c1C(=O)OC3)O[C@@]1(C)CC[C@@]3(O)C(C)(C)OC(=O)CC[C@]3(C)[C@H]1C2	none (no result: KCNQ2 enhance)
CC(CCc1ccc(O)cc1)NC1C2CC3CC(C2)CC1C3 (centres undefined)	none
C/C(=N\Nc1cccc(Cl)c1)C1(C)N(O)C(C)(C)C(c2ccco2)=[N+]1[O-] (centres undefined)	KCNQ2 inh -6.36
NC(=O)CSc1nnc(-c2ccccn2)n1Cc1ccco1	none (no result: KCNQ2 enhance)
O=C(NCC(c1ccco1)N1CCc2ccccc2C1)C(=O)Nc1cc(F)ccc1F (centres undefined)	KCNQ2 inh -6.2
COc1cc(/C=C2/C(=O)NN(c3ccc(C)c(Cl)c3)C2=O)cc([N+](=O)[O-])c1O	none (no result: KCNQ2 enhance)
COc1ccccc1NC(=O)CN1CCN(c2ccccc2F)CC1	KCNQ2 inh -5.81
O=C(NCc1ccc(Cl)cc1)c1noc2c1CCCC2	KCNQ2 inh -6.47
CCCOc1ccc(C(=O)Nc2ccc3c(c2)OCCO3)cc1	none
COc1ccc(CN(CC(=O)NCC2CCCO2)C(=O)CCC(=O)Nc2nccs2)cc1 (centres undefined)	none
CCCCN(CCCC)CCNC(=O)CN1C(=O)COc2ccc(S(=O)(=O)N3CCC(C)CC3)cc21	none (no result: KCNQ2 enhance)
O=C(NNC(=O)c1ccccc1[N+](=O)[O-])c1csc(N2CCOCC2)n1	none
Cc1ccc(NC(=O)CSc2n[nH]c(-c3cccnc3)n2)c(Br)c1	none
CN(C)CC(O)CN1C(=O)N(CN2C(=O)N(CC(O)CN(C)C)C(=O)C2(C)C)C(C)(C)C1=O (centres undefined)	none (no result: KCNQ2 enhance)
COc1ccccc1NC(=O)C(C)OC(=O)CCCc1c[nH]c2ccccc12 (centres undefined)	none (no result: KCNQ2 enhance)
CCC(=O)Nc1ccc(SC#N)cc1C	none
CCCCCNC(=O)c1cccc(S(=O)(=O)N2CC3(C)CC2CC(C)(C)C3)c1 (centres undefined)	none
Cc1ccc(CNC(=O)C(=O)NCC2CCCN2S(=O)(=O)c2cccs2)cc1 (centres undefined)	none (no result: KCNQ2 enhance)
COc1ccc2nc3oc(C(=O)N4CCN(c5cccc(Cl)c5)CC4)cc3cc2c1	KCNQ2 inh -5.75
Cc1ccc(CN2CCc3c(OCC(=O)Nc4cccc(C)c4C)cccc3C2=O)cc1	KCNQ2 inh -7.17
Cc1nc2c(cc1NC(=O)C(C)(C)C)nc(C)n2Cc1ccccc1	KCNQ2 enhance 7.28
C/C=C/c1ccc(OCCN2CCc3ccccc3C2)c(OC)c1	none (no result: KCNQ2 enhance)
COCCC(=O)N1CCC(Oc2ccc(C(=O)N3CCCCC3CCO)cc2)CC1 (centres undefined)	none (no result: KCNQ2 enhance)
CCOc1ccc(C2=NNC(c3cccs3)=Nc3ccc(OC)cc32)cc1	KCNQ2 inh -5.62
Cc1nn(C(C)(C)C)c(OC(=O)c2ccco2)c1Sc1ccccc1	KCNQ2 inh -6.1
CCC/C=C(\CCC)C(NC(=O)c1ccc(C(=O)OC)cc1)c1ccc(C(=O)OC)cc1 (centres undefined)	KCNQ2 inh -7.2
O=C(CSc1nnc(NC(=O)C2CC2)s1)NCc1ccc(F)cc1	none
O=C1c2cccc(OCc3ccc(F)cc3)c2CCN1Cc1ccccc1	KCNQ2 inh -6.5
O=c1c2ccccc2sn1-c1ccccc1	none (no result: KCNQ2 enhance)
CC(/C=N/N1C(=O)CSC1=S)=C\c1ccccc1	none (no result: KCNQ2 enhance)
COc1cc([N+](=O)[O-])ccc1NC(=O)CCCOc1cc(C)ccc1C	none (no result: KCNQ2 enhance)
NS(=O)(=O)c1ccc(NCc2ccccc2OCc2ccccc2F)cc1	none
Cc1ccc(/C=C2\SC(N3CCCCC3)=NC2=O)cc1	none
COc1cccc(Nc2nc(NCCO)c3ccccc3n2)c1	none (no result: KCNQ2 enhance)
CC(=O)Nc1cccc(OCCCNS(=O)(=O)c2ccc(C#N)cc2)c1	none (no result: KCNQ2 enhance)
O=C(Nc1ccc2ccccc2c1)C(c1ccccc1)C1CCCC1 (centres undefined)	KCNQ2 inh -5.7
N=C(CC1CC(=O)NC(=O)C1)C1=C(O)CCCC1=O	none (no result: KCNQ2 enhance)
Cc1cc(N/N=C/c2ccccc2Cl)nc(NCc2ccccc2)n1	KCNQ2 inh -6.37
COc1ccc(S(=O)(=O)N2CCC(c3cc(-c4cccc5ccccc45)n[nH]3)CC2)cc1	none (no result: KCNQ2 enhance)
Cc1ccc(C)c(S(=O)(=O)N2CCN(C(=O)Cn3cnc4c3c(=O)n(C)c(=O)n4C)CC2)c1	none
COc1ccc(CCNC(=O)COc2ccc3c(C)cc(=O)oc3c2)cc1OC	none
COc1ccccc1NC(=O)C[n+]1ccccc1C	none
O=C1COc2ccccc2N1Cc1ccc(Cl)cc1	none
CC(C)Cc1csc(NC(=O)C(C)C)c1C(=O)O	none
CN(C)C(=S)Oc1ccccc1-c1ccccc1OC(=S)N(C)C	none
COc1ccc(NC(=O)Cc2ccc(Cl)c(Cl)c2)cn1	none (no result: KCNQ2 enhance)
C=CCOC(=O)/C(=C\c1ccccc1)NC(=O)c1ccc(C)cc1	none (no result: KCNQ2 enhance)
CC1=CC(C)(C)n2c(O)c(N=NC(N)=S)c3c(C)c(C)cc1c32	none
CC(=O)N1Cc2ccccc2CC1C(=O)NCc1ccccc1F (centres undefined)	none (no result: KCNQ2 enhance)
